Each molecule was assayed on SGK. Settings: concentration: 1 μM, replicates: in singlicate; n = 1.
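Note: KINOMEscan kinase panel screen.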

First: Cc1cccc(Nc2nc(N[C@H]3CCNC3)ncc2C(N)=O)c1.Cl [GSK2197149]
Second: O=C(O)C(F)(F)F.O=C(O)C(F)(F)F.O=c1[nH]ccc2nc(N[C@@H]3CCCNC3)nc(Nc3ccc(S(=O)(=O)N4CCOCC4)cc3)c12 [GSK2177277]
The “%Inh” value of the first is lower: 0% for the first, 88% for the second.

`O=C(Nc1ccccc1F)NC1CCN(c2ccnc(Nc3ccc(F)cc3)n2)CC1` [GSK1379800] and `COc1ccc(CNC(=O)NC2CCN(c3ccnc(Nc4ccc(F)cc4)n3)CC2)cc1` [GSK1379788] are the same in “%Inh” value: 0% for the first, 0% for the second.

First: CN(C)S(=O)(=O)c1cc(-c2ccc3nccc(-c4cccc(S(N)(=O)=O)c4)c3c2)cnc1N [GSK1669921]
Second: Nc1ncc(-c2ccc3nccc(-c4ccncc4)c3c2)cc1S(=O)(=O)N1CCOCC1 [GSK1627798]
The “%Inh” value of the first is higher: 5% for the first, 0% for the second.

First: Cl.Cl.NCC(C(=O)Nc1cc(Br)c(-c2ccnc3[nH]ccc23)s1)c1ccccc1 (stereo not shown) [GSK1269851]
Second: Cl.Cl.NCC(NCc1ccc(-c2ccnc3[nH]ccc23)s1)c1ccccc1 (stereo not shown) [GSK1321565]
The “%Inh” value of the first is lower: 28% for the first, 55% for the second.

Compared with `COC(=O)Nc1nc2ccc(Oc3ccc(NC(=O)Nc4cc(C(F)(F)F)ccc4F)cc3)cc2n1C.Cl` [GW692089], `COC(=O)Nc1nc2cc(Oc3ccc(NC(=O)Nc4cc(C(F)(F)F)ccc4F)cn3)ccc2[nH]1.Cl.Cl` [GW681170] is higher in “%Inh” value: 8% for the first, 12% for the second.

`Nc1ncc(-c2cccnc2)c2scc(-c3ccc4c(c3)CCN4C(=O)Cc3ccccc3)c12` [GSK683281] and `Cl.Cl.NCC(NC(=O)c1cc(-c2ccccc2)c(-c2ccnc3[nH]ccc23)s1)c1ccccc1` (stereo not shown) [GSK1321561] are the same in “%Inh” value: 0% for the first, 0% for the second.

Compared with `Cc1ccc(C(=O)Nc2ccc(Nc3ccnc4cc(-c5nccs5)ccc34)cc2O)cc1.Cl` [GW494702], `Cl.c1ccc(-c2ccc3c(Nc4ccc5[nH]ncc5c4)ccnc3c2)nc1` [GW440137] is higher in “%Inh” value: 11% for the first, 58% for the second.

Going from `Cn1cc(-c2[nH]c3cc(NC(=O)[C@H](N)C4CCCCC4)cc4c3c2C=NNC4=O)cn1` to `O=C(Nc1n[nH]c2nc(-c3ccc(O)cc3)ccc12)C1CC1` [SB-710363], the “%Inh” value falls from 95.7% to 43%.

First: CCc1ccc(-c2ccc3c(c2)-c2c(cnn2C)S(=O)(=O)N3C)cc1
Second: CCCCc1nn2ncccc2c1-c1ccnc(Nc2ccc(N3CCN(C)CC3)cc2)n1 [GW684941]
The “%Inh” value of the first is lower: 0% for the first, 24% for the second.

`COc1cccc(NC(=O)NC2CCN(c3ccnc(Nc4cc(OC)c(OC)c(OC)c4)n3)C2)c1` (stereo not shown) [GSK1379763] and `COc1cc(Nc2nccc(N3CCC(NC(=O)Nc4cccc(C(C)=O)c4)C3)n2)cc(OC)c1OC` (stereo not shown) [GSK1379753] are the same in “%Inh” value: 0% for the first, 0% for the second.

First: CCS(=O)(=O)c1ccc(OC)c(Nc2nccc(-c3c(-c4cccc(NC(=O)c5c(F)cccc5F)c4)nn4ncccc34)n2)c1 [GSK326180]
Second: COc1cc(Nc2nccc(-c3c(-c4cccc(NC(=O)c5c(F)cccc5F)c4)nn4ccccc34)n2)cc(OC)c1OC [GSK323521]
The “%Inh” value of the first is lower: 0% for the first, 22% for the second.

Going from `CCn1c(-c2nonc2N)nc2c(C#CC(C)(C)O)ncc(OCCCCN)c21.O=C(O)C(F)(F)F.O=C(O)C(F)(F)F` [GSK507274] to `Nc1ncnc2c1nc(-c1ccccc1)n2-c1ccccc1` [SKF-97293], the “%Inh” value rises from 0% to 23%.

First: CN1CCN(CCCNc2nccc(-c3c(-c4ccc(F)cc4)nn4cc(C(F)(F)F)ccc34)n2)CC1 [GW621581]
Second: O=C(Nc1cccc(-c2nn3ccccc3c2-c2ccnc(Nc3cccc(C(F)(F)F)c3)n2)c1)c1c(F)cccc1F [GSK292658]
The “%Inh” value of the first is higher: 12% for the first, 11% for the second.

`COc1cc(Nc2ncc3c(C)nc(-c4cc5ccccc5[nH]4)n3n2)cc(OC)c1OC` [GW869516] and `CC(=O)Nc1nc2cnc(Nc3cc(NC(=O)c4cccc(C5(C#N)CC5)c4Cl)ccc3C)nc2s1` are the same in “%Inh” value: 0% for the first, 0% for the second.

First: Fc1ccc(-c2ncn(C3CCNCC3)c2-c2ccnc(Oc3ccc(-c4ccccc4)cc3)n2)cc1 [SB-245391]
Second: FC(F)(F)c1ccc(/C=C/c2cncnc2Nc2ccc3[nH]c(Cc4ccccc4)nc3c2)cc1 [GW709199]
The “%Inh” value of the first is higher: 12% for the first, 0% for the second.

`CC(=O)N1CCN(c2ccc(Nc3nccc(-c4sc(C(C)C)nc4-c4cccc(NS(=O)(=O)c5cccc(Cl)c5)c4)n3)cn2)CC1` [GSK1660437] was tested, and the “%Inh” value was 16%.

Reference: paper PMC5540273 (PLoS ONE, 2017)
